Reference: PubChem BioAssay
Calls of active or inactive are those of the source. The rule behind the calls is not given here.

Biological target: Pantothenate synthetase (Mycobacterium tuberculosis (strain ATCC 25618 / H37Rv)) (UniProt P9WIL5)
Test: Recombinant Mtb pantothenate synthetase (PanC) inhibitors, coupled enzyme, confirmatory (AID 375);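 note: 0% = full reaction with vehicle and 100% = no enzyme background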
Details: coupled enzyme assay; at 10 µM, stronger effect = higher value

Chain of Pantothenate synthetase (Mycobacterium tuberculosis (strain ATCC 25618 / H37Rv)) (P9WIL5 whole entry, looked up): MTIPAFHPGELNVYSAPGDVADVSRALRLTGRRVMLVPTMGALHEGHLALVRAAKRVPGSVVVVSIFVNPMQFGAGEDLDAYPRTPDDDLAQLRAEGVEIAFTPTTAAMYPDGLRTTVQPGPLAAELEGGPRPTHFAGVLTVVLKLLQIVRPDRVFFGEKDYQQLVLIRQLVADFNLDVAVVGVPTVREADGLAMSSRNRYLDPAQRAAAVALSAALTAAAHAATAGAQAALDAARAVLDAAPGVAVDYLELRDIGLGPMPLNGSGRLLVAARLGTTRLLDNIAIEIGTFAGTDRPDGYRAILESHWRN

Compound | inhibition
CN(C)c1ccc(NC(=O)CSCc2nc3c(nnn3Cc3ccc(F)cc3)c(=O)[nH]2)cc1 | 3% (inactive)
O=C(CSc1nnc(Cn2cnc3ccccc32)o1)c1ccccc1 | 0% (inactive)
Cc1ccc(S(=O)(=O)NCCc2ccncc2)cc1 | 2% (inactive)
c1ccc(-c2nnc(SCc3nc4ccccc4[nH]3)o2)cc1 | 0% (inactive)
Cc1nnc(SCc2ccccc2F)n1NCc1cccs1 | 3% (inactive)
CC(CCC(=O)Nc1nncs1)C(=O)O (stereo not drawn) | 1% (inactive)
Cc1ccc(C)c(OCCCC(C)(C)C(=O)O)c1 | 0% (inactive)
Cc1nnc(N2C(=O)C(O)=C(C(=O)c3ccco3)C2c2ccc(F)cc2)s1 (stereo not drawn) | 0% (inactive)
COc1ccc(C(=O)NCCc2nnc(SCc3nc4ccccc4c(=O)[nH]3)n2C)cc1 | 0% (inactive)
Cn1c(/C=N/n2cnnc2)nc2ccccc21 | 2% (inactive)
O=C1OC(N2CCN(c3ccccn3)CC2)c2ccccc21 (stereo not drawn) | 0% (inactive)
Cc1ccc(N2CCN(c3ccc(C)cc3)C(CC(=O)O)C2=O)cc1 (stereo not drawn) | 7% (inactive)
c1coc(CN2CN=C(Nc3nc4ccccc4s3)NC2)c1 | 0% (inactive)
Cc1ccc(Nc2nnns2)cc1C | 4% (inactive)
CCN(c1ccccc1)S(=O)(=O)c1ccc(F)cc1C | 1% (inactive)
Nc1ccc(-c2ccc(N)cc2C(F)(F)F)c(C(F)(F)F)c1 | 0% (inactive)
CCNC(=O)COc1ccc(Br)cc1Cl | 4% (inactive)
CN1CCN(/C=N/c2sc3c(c2C#N)CCCCC3)CC1 | 4% (inactive)
CN1CC=C2C(C#N)=C(N)C(C#N)(C#N)[C@H](c3cccc(Cl)c3)C2C1 (stereo partly drawn) | 0% (inactive)
CCCC(=O)Nc1ncnc2c1ncn2[C@@H]1O[C@@H]2COP(=O)(O)O[C@H]2[C@H]1OC(=O)CCC | 0% (inactive)
Oc1ccc(C=Nc2cccc3ncccc23)c(O)c1 | 2% (inactive)
OC1(c2cccc(C(F)(F)F)c2)CCNCC1 | 4% (inactive)
CC(=O)Nc1cccc(-c2nnc(-c3ccccc3)o2)c1 | 4% (inactive)
